Common to all, as to assay: DAPPL (digital affinity profiling via proximity ligation, sequencing); 10 mM Tris-HCl pH 7.5, 50 mM NaCl, 1 mM DTT, 4% glycerol, room temperature, 30 min; GST-TFs on glutathione beads, 16-mer random dsDNA library, 0.1% formaldehyde crosslink after washing; high values mean tight binding
For one test, the target named is T1, FEV (Homo sapiens, UniProt Q99581 1-238).
T1 sequence: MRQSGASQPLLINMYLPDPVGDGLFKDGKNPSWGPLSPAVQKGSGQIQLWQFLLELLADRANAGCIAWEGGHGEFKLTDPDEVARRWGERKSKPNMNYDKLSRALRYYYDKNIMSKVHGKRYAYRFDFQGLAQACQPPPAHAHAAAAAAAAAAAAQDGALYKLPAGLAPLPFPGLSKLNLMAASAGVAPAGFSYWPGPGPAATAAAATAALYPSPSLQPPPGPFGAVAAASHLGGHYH
The note with it: protein: recombinant; tags: N-terminal GST; dsDNA, one strand shown. In a few lines:
(§1)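 Binding signal is each hexamer's read frequency for a factor divided by its frequency in the tag-only sample. The factors were GST-fused human transcription factors from yeast, captured on glutathione beads, DNA-barcoded and pooled with that sample. Pools were incubated with 200 nmole of a random double-stranded 16-mer DNA library in Tris/NaCl/DTT/glycerol buffer at room temperature for 30 min, then washed, crosslinked with 0.1% formaldehyde, proximity-ligated with BsaI/T4 ligase (1 h, 37 °C), PCR-amplified and sequenced on an Illumina NextSeq500.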

Another test deals with ETV5 (Homo sapiens, UniProt P41161 1-510). The note with it: protein: recombinant; tags: N-terminal GST; dsDNA, one strand shown. The procedure, abridged:
as §1

The target of the next test is HSF1 (Homo sapiens, UniProt Q00613 1-529). Conditions: protein: recombinant; tags: N-terminal GST; chain copies: 3; dsDNA, one strand shown. In a few lines: as §1
For another test, the target named is T2, SPIC (Homo sapiens, UniProt Q8N5J4 1-248).
T2 sequence: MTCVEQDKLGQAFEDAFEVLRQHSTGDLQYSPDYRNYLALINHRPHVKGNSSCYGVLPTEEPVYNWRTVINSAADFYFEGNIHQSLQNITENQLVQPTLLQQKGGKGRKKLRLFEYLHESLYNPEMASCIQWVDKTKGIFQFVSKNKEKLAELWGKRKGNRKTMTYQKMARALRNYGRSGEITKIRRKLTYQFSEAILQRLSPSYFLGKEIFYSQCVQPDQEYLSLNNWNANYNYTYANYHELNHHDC
Conditions: protein: recombinant; tags: N-terminal GST; dsDNA, one strand shown. The procedure, abridged:
as §1

The target in another test is ELF4 (Homo sapiens, UniProt Q99607 1-663). The note with it: protein: recombinant; tags: N-terminal GST; dsDNA, one strand shown. In a few lines:
as §1

A further test deals with T3, ELK4 (Homo sapiens, UniProt P28324-2 1-405).
T3 sequence: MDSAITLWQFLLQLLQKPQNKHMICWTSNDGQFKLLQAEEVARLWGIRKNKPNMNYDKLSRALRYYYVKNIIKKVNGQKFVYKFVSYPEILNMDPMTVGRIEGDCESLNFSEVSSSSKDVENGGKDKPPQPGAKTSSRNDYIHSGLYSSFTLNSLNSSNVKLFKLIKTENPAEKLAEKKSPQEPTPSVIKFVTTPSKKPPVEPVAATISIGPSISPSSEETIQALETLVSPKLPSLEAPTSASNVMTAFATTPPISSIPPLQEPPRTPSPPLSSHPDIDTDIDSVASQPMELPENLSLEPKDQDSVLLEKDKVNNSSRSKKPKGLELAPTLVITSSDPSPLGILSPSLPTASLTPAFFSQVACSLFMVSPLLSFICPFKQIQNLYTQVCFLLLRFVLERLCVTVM
Conditions: protein: recombinant; tags: N-terminal GST; dsDNA, one strand shown. The procedure, abridged:
as §1

Another test has as its target T4, ETV2 (Homo sapiens, UniProt O00321 1-342).
T4 sequence: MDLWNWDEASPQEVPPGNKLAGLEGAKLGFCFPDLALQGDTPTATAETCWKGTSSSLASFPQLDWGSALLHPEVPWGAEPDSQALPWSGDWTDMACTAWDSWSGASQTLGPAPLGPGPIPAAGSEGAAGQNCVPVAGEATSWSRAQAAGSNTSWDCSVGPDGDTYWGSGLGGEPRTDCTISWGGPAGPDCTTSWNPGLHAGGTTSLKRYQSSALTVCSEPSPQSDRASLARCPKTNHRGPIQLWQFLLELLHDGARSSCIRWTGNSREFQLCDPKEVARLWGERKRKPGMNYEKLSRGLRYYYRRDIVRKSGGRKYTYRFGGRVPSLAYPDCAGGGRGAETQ
Conditions: protein: recombinant; tags: N-terminal GST; dsDNA, one strand shown. In a few lines: as §1

For a further test, the target named is T5, ELF3 (Homo sapiens, UniProt P78545 1-371).
T5 sequence: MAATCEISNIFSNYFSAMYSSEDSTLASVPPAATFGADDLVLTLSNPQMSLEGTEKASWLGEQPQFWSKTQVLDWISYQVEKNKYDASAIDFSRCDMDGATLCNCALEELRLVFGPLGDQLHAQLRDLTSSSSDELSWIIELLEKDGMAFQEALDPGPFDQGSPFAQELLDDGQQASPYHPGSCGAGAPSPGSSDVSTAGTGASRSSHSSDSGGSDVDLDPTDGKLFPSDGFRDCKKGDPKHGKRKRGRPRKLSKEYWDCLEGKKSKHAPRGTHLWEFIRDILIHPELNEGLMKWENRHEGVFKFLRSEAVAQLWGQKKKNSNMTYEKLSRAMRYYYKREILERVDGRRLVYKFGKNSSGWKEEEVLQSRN
The note with it: protein: recombinant; tags: N-terminal GST; dsDNA, one strand shown. In a few lines:
as §1

For the next test, the target named is CRX (Homo sapiens, UniProt O43186 1-299). Conditions: protein: recombinant; tags: N-terminal GST; dsDNA, one strand shown. The procedure, abridged: as §1
A further test deals with ETV1 (Homo sapiens, UniProt P50549 1-477). The note with it: protein: recombinant; tags: N-terminal GST; dsDNA, one strand shown. The procedure, abridged:
as §1

A further test has as its target T6, ERF (Homo sapiens, UniProt P50548 1-548).
T6 sequence: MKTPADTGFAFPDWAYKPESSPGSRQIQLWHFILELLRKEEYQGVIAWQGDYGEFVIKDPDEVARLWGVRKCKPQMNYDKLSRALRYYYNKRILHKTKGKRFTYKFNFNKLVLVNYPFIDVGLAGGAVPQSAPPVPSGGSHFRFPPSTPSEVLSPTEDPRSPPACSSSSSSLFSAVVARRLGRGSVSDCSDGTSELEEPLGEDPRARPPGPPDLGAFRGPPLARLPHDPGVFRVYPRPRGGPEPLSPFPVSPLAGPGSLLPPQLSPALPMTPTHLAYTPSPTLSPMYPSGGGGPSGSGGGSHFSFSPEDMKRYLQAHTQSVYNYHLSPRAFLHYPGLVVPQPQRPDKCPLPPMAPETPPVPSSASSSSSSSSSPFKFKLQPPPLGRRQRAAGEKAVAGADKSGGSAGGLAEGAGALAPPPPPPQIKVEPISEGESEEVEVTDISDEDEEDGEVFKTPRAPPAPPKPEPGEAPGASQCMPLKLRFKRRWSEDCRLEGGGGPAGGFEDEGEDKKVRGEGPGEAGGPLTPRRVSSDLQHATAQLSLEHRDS
Conditions: protein: recombinant; tags: N-terminal GST; dsDNA, one strand shown. In a few lines: as §1

A further test has as its target T7, ETV3L (Homo sapiens, UniProt Q6ZN32 1-361).
T7 sequence: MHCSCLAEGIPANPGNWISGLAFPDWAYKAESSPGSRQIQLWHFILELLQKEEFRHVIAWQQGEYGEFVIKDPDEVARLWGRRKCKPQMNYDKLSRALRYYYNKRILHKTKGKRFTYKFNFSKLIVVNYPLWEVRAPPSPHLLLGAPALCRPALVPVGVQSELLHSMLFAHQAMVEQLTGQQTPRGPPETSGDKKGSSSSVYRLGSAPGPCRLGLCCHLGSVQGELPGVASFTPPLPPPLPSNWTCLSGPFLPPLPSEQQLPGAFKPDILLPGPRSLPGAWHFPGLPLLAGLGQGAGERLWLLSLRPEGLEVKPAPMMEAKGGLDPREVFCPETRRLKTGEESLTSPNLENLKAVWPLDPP
The note with it: protein: recombinant; tags: N-terminal GST; dsDNA, one strand shown. In a few lines: as §1

The target of a further test is T8, ETS2 (Homo sapiens, UniProt P15036 1-469).
T8 sequence: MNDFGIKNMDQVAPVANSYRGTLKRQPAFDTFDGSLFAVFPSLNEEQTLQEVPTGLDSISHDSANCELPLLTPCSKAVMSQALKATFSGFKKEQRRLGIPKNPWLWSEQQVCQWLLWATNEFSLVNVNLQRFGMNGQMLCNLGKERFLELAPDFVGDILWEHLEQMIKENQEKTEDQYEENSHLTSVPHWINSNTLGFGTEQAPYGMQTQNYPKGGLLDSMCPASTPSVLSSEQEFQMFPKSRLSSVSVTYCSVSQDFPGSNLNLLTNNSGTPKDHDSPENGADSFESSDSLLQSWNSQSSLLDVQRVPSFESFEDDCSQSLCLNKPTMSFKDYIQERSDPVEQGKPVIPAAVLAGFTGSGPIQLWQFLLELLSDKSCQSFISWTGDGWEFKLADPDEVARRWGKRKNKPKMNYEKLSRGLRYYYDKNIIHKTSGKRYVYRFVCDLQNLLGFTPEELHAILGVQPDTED
The note with it: protein: recombinant; tags: N-terminal GST; dsDNA, one strand shown. In a few lines:
as §1

Another test deals with T9, SPDEF (Homo sapiens, UniProt O95238 1-335).
T9 sequence: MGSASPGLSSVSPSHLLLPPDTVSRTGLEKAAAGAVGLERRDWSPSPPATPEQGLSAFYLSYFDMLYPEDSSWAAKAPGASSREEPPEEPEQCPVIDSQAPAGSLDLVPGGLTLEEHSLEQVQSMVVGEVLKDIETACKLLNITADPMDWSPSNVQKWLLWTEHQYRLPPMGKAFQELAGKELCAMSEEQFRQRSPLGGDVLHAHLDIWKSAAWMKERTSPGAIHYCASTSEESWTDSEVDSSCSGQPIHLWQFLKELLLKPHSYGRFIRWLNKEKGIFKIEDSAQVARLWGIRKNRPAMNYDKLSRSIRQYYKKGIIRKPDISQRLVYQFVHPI
The note with it: protein: recombinant; tags: N-terminal GST; dsDNA, one strand shown. The procedure, abridged:
as §1

A further test addresses T10, ETV7 (Homo sapiens, UniProt Q9Y603 1-341).
T10 sequence: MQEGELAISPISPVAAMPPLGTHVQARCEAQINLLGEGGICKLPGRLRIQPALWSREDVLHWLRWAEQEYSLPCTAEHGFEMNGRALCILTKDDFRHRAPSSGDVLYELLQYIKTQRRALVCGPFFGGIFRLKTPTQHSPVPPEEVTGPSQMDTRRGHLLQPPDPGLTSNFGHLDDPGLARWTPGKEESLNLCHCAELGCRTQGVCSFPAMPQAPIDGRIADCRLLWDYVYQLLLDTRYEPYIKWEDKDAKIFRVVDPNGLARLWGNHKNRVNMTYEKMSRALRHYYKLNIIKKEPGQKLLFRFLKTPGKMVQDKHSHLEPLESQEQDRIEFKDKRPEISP
The note with it: protein: recombinant; tags: N-terminal GST; dsDNA, one strand shown. In a few lines: as §1

The next test deals with T11, ELF5 (Homo sapiens, UniProt Q9UKW6-2 1-255).
T11 sequence: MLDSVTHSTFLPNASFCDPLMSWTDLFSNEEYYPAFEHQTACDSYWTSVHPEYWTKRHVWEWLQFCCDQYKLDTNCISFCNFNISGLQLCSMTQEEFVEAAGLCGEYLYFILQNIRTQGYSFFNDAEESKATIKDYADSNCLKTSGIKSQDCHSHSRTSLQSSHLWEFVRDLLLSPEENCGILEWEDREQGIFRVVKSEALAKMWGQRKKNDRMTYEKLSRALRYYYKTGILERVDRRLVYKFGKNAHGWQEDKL
Conditions: protein: recombinant; tags: N-terminal GST; dsDNA, one strand shown. In a few lines: as §1

A further test concerns the target T12, ETV3 (Homo sapiens, UniProt P41162-2 1-143).
T12 sequence: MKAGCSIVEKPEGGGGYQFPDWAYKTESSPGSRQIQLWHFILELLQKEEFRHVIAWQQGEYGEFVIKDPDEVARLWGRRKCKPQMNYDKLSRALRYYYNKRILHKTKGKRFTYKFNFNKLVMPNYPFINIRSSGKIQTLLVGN
Conditions: protein: recombinant; tags: N-terminal GST; dsDNA, one strand shown. In a few lines:
as §1

Another test deals with ETV6 (Homo sapiens, UniProt P41212 1-452). The note with it: protein: recombinant; tags: N-terminal GST; dsDNA, one strand shown. The procedure, abridged:
as §1

The source of these data is publication PMC7862700, “An all-to-all approach to the identification of sequence-specific readers for epigenetic DNA modifications on cytosine”.

Chain of HSF1 (Q00613 whole entry): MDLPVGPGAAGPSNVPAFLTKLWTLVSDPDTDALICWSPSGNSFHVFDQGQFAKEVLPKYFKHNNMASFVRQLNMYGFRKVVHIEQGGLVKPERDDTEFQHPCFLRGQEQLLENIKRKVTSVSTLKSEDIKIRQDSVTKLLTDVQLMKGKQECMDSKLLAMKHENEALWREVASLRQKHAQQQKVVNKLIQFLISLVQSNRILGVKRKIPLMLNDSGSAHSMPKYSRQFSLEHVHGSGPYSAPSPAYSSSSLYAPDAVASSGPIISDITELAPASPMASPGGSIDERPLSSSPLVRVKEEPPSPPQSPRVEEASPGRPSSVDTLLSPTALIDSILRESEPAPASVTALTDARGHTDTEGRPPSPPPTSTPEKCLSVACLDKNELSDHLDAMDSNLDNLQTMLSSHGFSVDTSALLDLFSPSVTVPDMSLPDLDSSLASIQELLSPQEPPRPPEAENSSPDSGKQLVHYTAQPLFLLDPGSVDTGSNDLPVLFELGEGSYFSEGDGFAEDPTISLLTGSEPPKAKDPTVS
Chain of ETV1 (P50549 whole entry): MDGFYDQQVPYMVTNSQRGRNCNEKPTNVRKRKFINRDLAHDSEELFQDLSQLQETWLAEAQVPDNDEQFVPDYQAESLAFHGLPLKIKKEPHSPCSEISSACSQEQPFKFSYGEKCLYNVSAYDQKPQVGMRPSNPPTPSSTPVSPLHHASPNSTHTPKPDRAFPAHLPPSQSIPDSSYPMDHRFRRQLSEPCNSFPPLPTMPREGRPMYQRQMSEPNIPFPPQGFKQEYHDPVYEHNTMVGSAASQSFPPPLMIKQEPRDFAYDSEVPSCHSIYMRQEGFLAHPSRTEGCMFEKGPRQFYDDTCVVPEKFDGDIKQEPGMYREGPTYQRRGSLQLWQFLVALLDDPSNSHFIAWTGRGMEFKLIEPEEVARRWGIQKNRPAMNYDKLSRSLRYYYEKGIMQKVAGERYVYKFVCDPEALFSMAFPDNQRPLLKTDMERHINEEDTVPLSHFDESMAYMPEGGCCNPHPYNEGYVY
Chain of ETV5 (P41161 whole entry): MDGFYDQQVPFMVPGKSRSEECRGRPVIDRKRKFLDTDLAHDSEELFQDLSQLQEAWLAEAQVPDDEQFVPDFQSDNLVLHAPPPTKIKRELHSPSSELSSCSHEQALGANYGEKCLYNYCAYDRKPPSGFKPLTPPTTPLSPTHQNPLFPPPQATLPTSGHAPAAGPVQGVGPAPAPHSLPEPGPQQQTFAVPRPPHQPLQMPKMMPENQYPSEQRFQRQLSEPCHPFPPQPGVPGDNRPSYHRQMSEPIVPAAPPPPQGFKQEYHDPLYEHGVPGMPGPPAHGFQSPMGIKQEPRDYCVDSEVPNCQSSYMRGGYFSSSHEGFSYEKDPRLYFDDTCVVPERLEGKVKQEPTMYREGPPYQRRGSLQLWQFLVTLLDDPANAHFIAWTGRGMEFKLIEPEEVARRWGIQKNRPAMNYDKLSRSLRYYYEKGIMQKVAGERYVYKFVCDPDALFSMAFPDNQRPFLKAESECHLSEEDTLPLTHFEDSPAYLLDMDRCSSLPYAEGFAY
Chain of ELF4 (Q99607 whole entry): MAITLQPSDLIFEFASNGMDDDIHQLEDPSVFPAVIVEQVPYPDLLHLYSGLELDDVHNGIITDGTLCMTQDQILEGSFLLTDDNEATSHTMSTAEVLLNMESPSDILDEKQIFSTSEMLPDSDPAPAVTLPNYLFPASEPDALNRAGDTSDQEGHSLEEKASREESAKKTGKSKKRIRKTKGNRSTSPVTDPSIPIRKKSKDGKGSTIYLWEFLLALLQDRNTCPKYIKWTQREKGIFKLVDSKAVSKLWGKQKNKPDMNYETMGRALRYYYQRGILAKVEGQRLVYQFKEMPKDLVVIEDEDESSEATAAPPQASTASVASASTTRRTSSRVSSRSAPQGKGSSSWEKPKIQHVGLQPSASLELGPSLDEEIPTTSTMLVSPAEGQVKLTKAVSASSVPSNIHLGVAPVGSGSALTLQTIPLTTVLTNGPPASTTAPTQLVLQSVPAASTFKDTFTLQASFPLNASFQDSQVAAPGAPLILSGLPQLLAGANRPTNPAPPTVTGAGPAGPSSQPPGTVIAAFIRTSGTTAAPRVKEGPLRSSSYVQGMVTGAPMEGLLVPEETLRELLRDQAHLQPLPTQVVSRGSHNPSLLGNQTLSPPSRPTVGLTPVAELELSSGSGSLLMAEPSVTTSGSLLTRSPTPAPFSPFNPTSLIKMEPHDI
Chain of ETV6 (P41212 whole entry): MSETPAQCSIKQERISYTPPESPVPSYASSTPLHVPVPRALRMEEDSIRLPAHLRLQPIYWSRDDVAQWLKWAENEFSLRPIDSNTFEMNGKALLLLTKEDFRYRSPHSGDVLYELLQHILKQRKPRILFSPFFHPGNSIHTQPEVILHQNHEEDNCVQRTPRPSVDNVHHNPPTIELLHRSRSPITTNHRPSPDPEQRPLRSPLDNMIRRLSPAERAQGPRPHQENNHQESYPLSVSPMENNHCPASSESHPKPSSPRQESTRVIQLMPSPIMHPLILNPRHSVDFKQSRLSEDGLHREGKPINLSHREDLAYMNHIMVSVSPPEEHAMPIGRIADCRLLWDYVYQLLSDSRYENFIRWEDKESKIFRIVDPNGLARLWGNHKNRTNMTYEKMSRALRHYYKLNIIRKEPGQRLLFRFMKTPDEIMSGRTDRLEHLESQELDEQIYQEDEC
Chain of CRX (O43186 whole entry): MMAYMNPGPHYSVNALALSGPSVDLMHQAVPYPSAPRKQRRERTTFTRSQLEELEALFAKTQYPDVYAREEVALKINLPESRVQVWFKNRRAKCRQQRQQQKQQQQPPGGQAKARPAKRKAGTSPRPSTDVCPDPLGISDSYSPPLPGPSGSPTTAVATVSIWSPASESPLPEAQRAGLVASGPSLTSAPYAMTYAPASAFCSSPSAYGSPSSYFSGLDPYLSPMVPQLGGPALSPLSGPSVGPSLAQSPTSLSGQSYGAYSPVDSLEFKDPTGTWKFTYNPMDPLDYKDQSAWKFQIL

TATTGT: the binding signal with FEV was 1.26 fold enrichment (6-mer frequency, TF over GST control); in the test with ETV5 it was 1.33 fold enrichment (6-mer frequency, TF over GST control); with HSF1, 1.27 fold enrichment (6-mer frequency, TF over GST control); with SPIC, 1.45 fold enrichment (6-mer frequency, TF over GST control); with ELF4, 1.24 fold enrichment (6-mer frequency, TF over GST control); in the test with ELK4, 1.36 fold enrichment (6-mer frequency, TF over GST control). Moreover, the binding signal is 1.32 fold enrichment (6-mer frequency, TF over GST control) with ETV2; 1.23 fold enrichment (6-mer frequency, TF over GST control) with ELF3; 1.47 fold enrichment (6-mer frequency, TF over GST control) with CRX; 1.25 fold enrichment (6-mer frequency, TF over GST control) with ETV1; 1.44 fold enrichment (6-mer frequency, TF over GST control) in the test with ERF; 1.32 fold enrichment (6-mer frequency, TF over GST control) in the test with ETV3L. The binding signal with ETS2 was 1.37 fold enrichment (6-mer frequency, TF over GST control); in the test with SPDEF, 1.3 fold enrichment (6-mer frequency, TF over GST control); with ETV7, 1.35 fold enrichment (6-mer frequency, TF over GST control); with ELF5 it was 1.23 fold enrichment (6-mer frequency, TF over GST control); in the test with ETV3, 1.34 fold enrichment (6-mer frequency, TF over GST control); with ETV6, 1.33 fold enrichment (6-mer frequency, TF over GST control).
